Reference: ChEMBL document CHEMBL1961873, “Compounds: GSK PKIS; Assays: Nanosyn kinase panel” (2012)

Experiments:
[1] = target: T1, Serine/threonine-protein kinase TBK1 (Homo sapiens) (UniProt Q9UHD2); conditions: at 1 µM;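 also: values are mean inhibition of TBK1, screened as part of the GSK published kinase inhibitor set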
T1 sequence (whole entry): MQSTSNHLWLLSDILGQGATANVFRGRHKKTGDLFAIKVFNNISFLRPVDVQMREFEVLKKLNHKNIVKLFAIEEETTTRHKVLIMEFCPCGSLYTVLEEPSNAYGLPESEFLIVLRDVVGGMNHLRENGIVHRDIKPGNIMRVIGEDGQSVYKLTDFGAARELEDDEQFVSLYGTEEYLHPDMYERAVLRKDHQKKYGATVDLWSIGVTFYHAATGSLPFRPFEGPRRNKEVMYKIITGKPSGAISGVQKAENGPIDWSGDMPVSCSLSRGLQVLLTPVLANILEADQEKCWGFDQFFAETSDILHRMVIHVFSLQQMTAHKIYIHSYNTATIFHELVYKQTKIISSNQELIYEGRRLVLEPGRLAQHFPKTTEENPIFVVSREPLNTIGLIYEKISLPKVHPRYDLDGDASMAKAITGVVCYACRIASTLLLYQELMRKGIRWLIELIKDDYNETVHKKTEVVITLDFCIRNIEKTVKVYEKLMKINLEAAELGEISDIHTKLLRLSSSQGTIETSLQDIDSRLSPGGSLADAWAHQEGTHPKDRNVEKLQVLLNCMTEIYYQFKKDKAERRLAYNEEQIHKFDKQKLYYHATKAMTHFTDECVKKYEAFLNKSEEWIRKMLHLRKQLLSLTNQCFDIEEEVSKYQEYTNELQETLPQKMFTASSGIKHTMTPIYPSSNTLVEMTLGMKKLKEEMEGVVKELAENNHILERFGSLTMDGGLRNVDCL

[2] = target: T2, Testis-specific serine/threonine-protein kinase 1 (Homo sapiens) (UniProt Q9BXA7); conditions: at 0.1 µM
T2 sequence (whole entry): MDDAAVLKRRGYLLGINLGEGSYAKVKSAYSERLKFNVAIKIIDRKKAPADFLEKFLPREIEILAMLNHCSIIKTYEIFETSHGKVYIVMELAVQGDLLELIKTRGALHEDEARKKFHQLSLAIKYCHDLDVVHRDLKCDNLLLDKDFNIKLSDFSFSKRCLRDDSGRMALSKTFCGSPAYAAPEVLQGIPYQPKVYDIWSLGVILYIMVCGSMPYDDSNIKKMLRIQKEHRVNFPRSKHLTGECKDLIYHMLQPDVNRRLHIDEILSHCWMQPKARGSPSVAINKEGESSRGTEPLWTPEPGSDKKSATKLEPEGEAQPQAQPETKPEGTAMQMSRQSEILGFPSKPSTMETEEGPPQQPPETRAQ

[3] = target: T2, Testis-specific serine/threonine-protein kinase 1 (Homo sapiens); conditions: at 1 µM
[4] = target: T3, Testis-specific serine/threonine-protein kinase 2 (Homo sapiens) (UniProt Q96PF2); conditions: at 0.1 µM
T3 sequence (whole entry): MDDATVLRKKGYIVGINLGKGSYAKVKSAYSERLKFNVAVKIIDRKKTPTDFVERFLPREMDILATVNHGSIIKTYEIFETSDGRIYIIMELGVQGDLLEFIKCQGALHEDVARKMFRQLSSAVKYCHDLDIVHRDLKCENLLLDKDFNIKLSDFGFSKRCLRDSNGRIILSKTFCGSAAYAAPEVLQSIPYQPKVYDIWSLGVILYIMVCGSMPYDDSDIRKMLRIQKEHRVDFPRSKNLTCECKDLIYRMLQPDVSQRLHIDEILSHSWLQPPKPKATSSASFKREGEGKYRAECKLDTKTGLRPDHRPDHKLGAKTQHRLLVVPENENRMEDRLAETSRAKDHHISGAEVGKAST

[5] = target: T3, Testis-specific serine/threonine-protein kinase 2 (Homo sapiens); conditions: at 1 µM
[6] = target: Casein kinase I isoform alpha (Homo sapiens) (UniProt P48729); conditions: at 0.1 µM
[7] = target: Casein kinase I isoform alpha (Homo sapiens) (UniProt P48729); conditions: at 1 µM
[8] = target: Casein kinase I isoform gamma-1 (Homo sapiens) (UniProt Q9HCP0); conditions: at 0.1 µM
[9] = target: Casein kinase I isoform gamma-1 (Homo sapiens) (UniProt Q9HCP0); conditions: at 1 µM
[10] = target: Casein kinase I isoform gamma-2 (Homo sapiens) (UniProt P78368); conditions: at 0.1 µM;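 also: values are mean inhibition figures reported as part of the GSK PKIS dataset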
Chain of Casein kinase I isoform gamma-2 (Homo sapiens) (P78368 whole entry, looked up, canonical isoform): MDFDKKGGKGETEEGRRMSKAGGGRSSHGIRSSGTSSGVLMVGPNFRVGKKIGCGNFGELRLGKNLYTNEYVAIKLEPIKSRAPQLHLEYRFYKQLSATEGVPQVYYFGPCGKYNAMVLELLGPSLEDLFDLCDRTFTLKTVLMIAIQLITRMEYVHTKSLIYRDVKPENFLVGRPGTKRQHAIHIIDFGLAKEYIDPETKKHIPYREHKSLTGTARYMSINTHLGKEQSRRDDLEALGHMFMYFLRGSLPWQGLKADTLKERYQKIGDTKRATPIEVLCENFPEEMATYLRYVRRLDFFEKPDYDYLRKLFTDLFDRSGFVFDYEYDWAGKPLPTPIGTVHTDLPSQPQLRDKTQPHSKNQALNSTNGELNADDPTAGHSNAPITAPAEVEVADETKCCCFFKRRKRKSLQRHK

Chain of Casein kinase I isoform gamma-1 (Homo sapiens) (Q9HCP0 whole entry, looked up, canonical isoform): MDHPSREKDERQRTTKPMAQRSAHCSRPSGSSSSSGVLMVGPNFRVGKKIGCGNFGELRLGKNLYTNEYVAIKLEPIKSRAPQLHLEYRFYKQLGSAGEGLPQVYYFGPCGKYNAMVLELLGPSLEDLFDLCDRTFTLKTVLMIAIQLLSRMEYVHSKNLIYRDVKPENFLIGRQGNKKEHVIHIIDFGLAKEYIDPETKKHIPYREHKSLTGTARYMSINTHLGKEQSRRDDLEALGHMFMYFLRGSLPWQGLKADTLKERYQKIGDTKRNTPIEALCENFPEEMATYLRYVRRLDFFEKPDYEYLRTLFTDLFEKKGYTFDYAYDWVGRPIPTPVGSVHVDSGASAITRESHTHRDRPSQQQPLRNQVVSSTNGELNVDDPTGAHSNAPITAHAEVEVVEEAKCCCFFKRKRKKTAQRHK
Chain of Casein kinase I isoform alpha (Homo sapiens) (P48729 2-337 limits assumed): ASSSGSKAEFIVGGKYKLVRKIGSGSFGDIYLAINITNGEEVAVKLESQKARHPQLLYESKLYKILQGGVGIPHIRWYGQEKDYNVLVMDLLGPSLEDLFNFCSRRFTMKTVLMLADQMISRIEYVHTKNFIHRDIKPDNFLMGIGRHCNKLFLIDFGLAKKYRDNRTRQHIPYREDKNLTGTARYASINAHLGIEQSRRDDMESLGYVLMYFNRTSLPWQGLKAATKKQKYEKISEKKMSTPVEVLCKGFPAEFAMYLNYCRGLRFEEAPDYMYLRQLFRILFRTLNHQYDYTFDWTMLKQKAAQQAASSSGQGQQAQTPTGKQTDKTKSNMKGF

| Compound | inhibition [1] | inhibition [2] | inhibition [3] | inhibition [4] | inhibition [5] | inhibition [6] | inhibition [7] | inhibition [8] | inhibition [9] | inhibition [10] |
| --- | --- | --- | --- | --- | --- | --- | --- | --- | --- | --- |
| Cc1cccc2c1NC(=O)/C2=N\Nc1ccc(S(N)(=O)=O)cc1 | 3.42% | 1.83% | 3.05% | 0.81% | -1.61% | 1.01% | 4.19% | 2.88% | 3.11% | 1.59% |
| CCn1c(-c2nonc2N)nc2ccccc21 | 3.36% | 2.04% | 0.61% | 0.97% | -0.93% | 2.92% | 3.37% | 1.61% | 3.25% | 0.92% |
| CCn1cc(-c2ccnc3[nH]ccc23)c(-c2cccc(NC(=O)Nc3ccc(OCc4ccccc4)cc3)c2)n1 | -0.26% | 1.75% | 1.5% | -0.38% | -0.63% | -1.12% | -1.47% | 1% | 1.59% | 0.29% |
| CCN(CC)S(=O)(=O)c1ccc(OC)c(Nc2ncc(-c3ccccc3)o2)c1 | 4.22% | 0.3% | -0.98% | -0.73% | -0.01% | 1.13% | 1.02% | 0.91% | 0.27% | 0.3% |
| Nc1nc(-c2cccc(Cl)c2)c(-c2ccc3ncccc3n2)s1 | 4.37% | 7.29% | 12.9% | 3.52% | 6.73% | 1.48% | 5.89% | 5.14% | 16.6% | 4.46% |
| Nc1nc(-c2ccc(F)cc2)c(-c2ccc3ncccc3n2)s1 | 6.6% | 4.27% | 6.63% | 2.36% | 2.23% | 3.47% | 15.2% | 4.29% | 10.5% | 3.47% |
| CCCN1CCC(c2ccc(Nc3nc(Nc4cc(F)ccc4C(N)=O)c4cc[nH]c4n3)c(OC)c2)CC1 | 10.2% | 82.4% | 94.8% | 63.3% | 91.1% | 31.9% | 67.5% | 23.7% | 72.1% | 20.9% |
| CCNC(=O)O[C@H]1CN[C@H](C#Cc2cc3ncnc(Nc4ccc(OCc5cccc(F)c5)c(Cl)c4)c3s2)C1 | 3.67% | 2.93% | -2.91% | 3.47% | -1.23% | 1.8% | 1.43% | 2.15% | 2.01% | 1.8% |
| COc1cc(/C=N/Nc2ncnc3[nH]ncc23)ccc1O | 21.1% | 4.57% | 11.6% | 3.14% | 1.44% | 3.78% | 13.7% | 3.68% | 19% | 4.88% |
| Fc1ccc(-c2nn3ncccc3c2-c2ccnc(Nc3ccc4c(c3)OCCO4)n2)cc1 | 4.55% | 4.06% | 2.68% | 1.3% | 1.02% | 39.5% | 72.5% | 14.8% | 58.5% | 11.1% |
| Cc1cccc(Nc2ncc(-c3ccccc3)o2)c1 | 7.09% | 2.67% | 4.49% | 0.72% | 1.53% | 3.35% | 9.63% | 2.09% | 4.93% | 1.92% |
| COC(=O)c1sc(-n2cnc3cc(OC)c(OC)cc32)cc1OCc1ccccc1C(F)(F)F | 28.6% | 3.74% | 4.56% | 2.04% | 1.18% | -3.52% | 1.68% | 4.13% | 4.8% | 2.8% |
| CCN1CCC(CC(=O)Nc2n[nH]c3nnc(-c4cccc(F)c4F)cc23)CC1 | 4.19% | 2.14% | 1.72% | 3.15% | 1.74% | 0.5% | -1.29% | 0.85% | 2.08% | -0.21% |
| COc1cc2ncn(-c3cc(OCc4ccccc4C(F)(F)F)c(C(=O)N(C)C)s3)c2cc1OC | 0.81% | 1.76% | 1.34% | 0.13% | 0.32% | 0.11% | 0.76% | -0.13% | 0.81% | 0.13% |
| COC(=O)Nc1nc2ccc(Oc3ccc(NC(=O)Nc4cccc(Cl)c4)cc3)cc2[nH]1 | -2.2% | 2.29% | 0.67% | -0.06% | -0.21% | 0.11% | 0.94% | 0.68% | 1.34% | 0.75% |
| Cc1ccc(O)cc1Nc1ccnc2cc(-c3ccccn3)ccc12 | 6.68% | 3.87% | 3.16% | 1.09% | -1.1% | 3.78% | 12.5% | 4.65% | 11% | 2.73% |
| COC(=O)Nc1nc2ccc(S(=O)(=O)c3ccc(NC(=O)Nc4cc(C(F)(F)F)ccc4F)cc3)cc2[nH]1 | 3.98% | 2.57% | 0.57% | 0.12% | -0.82% | 2.65% | 5.12% | 2.34% | 2.83% | 1.08% |

| Compound | inhibition [1] | inhibition [2] | inhibition [3] | inhibition [4] | inhibition [5] | inhibition [6] | inhibition [7] | inhibition [8] | inhibition [9] | inhibition [10] |
| --- | --- | --- | --- | --- | --- | --- | --- | --- | --- | --- |
| CCOc1ccc2c(-c3ccnc(Nc4cccc(C(F)(F)F)c4)n3)cnn2n1 | 13.1% | 2.69% | 3.46% | 0.15% | 0.22% | 0.42% | 0.35% | 2.16% | 3.1% | 2.06% |
| CCn1c(-c2nonc2N)nc2c(C#CC(C)(C)O)ncc(OC3CCNCC3)c21 | 45.9% | 20.7% | 71.4% | 0.88% | 2.99% | 2.3% | 8.85% | 2.94% | 4.65% | 2.46% |
| CC(C)(CO)CNC(=O)c1ccc2c(c1)/C(=N/Nc1ccc(S(N)(=O)=O)cc1)C(=O)N2 | 63.4% | 0.17% | 11% | 0.45% | -0.69% | -1.33% | 7.84% | 0.88% | 4.11% | 0.93% |
| COc1ccc2[nH]c3c4[nH]c5ccc(OC)cc5c4c4c(c3c2c1)C(=O)NC4=O | 53.9% | 3.96% | 11.6% | 3.41% | 4.83% | 2.15% | 5.69% | 4.82% | 4.21% | 2.32% |
| COc1cccc(-c2c[nH]c3c(N/N=C/c4ccncc4)ncnc23)c1 | 34.6% | 1.82% | -0.71% | 0.73% | -2.11% | 5.65% | 7.98% | 1.21% | 4.05% | 0.6% |
| N#Cc1c(NC(=O)c2ccc(F)cc2)sc2c1CCCC2 | 0.54% | 0.45% | 0.89% | 0.22% | 0.33% | -0.68% | 1.93% | 0.85% | 0.78% | 0.66% |
| CCCN(CCS(C)(=O)=O)Cc1ccc(-c2ccc3ncnc(Nc4ccc(OCc5cccc(F)c5)c(Cl)c4)c3c2)o1 | 5.16% | 2.58% | 1.44% | 0.97% | 0.36% | 1.49% | 3.77% | 1.24% | 1.53% | 0.76% |
| c1ccc(COc2ccc(Nc3ncnc4ccc(-c5ccco5)cc34)cc2)cc1 | 0.67% | -0.63% | 0.68% | 0.44% | -0.19% | -0.74% | 0.74% | 0.87% | 1.15% | 1.03% |
| CCn1c(-c2nonc2N)nc2cnc(Oc3cccc(NC(=O)c4ccc(N(C)C)cc4)c3)cc21 | 6.31% | 10.9% | 52.2% | -0.81% | -0.76% | 2.09% | 7.22% | 1.44% | 1.65% | 1.06% |
| Cc1ccc2c(-c3ccnc(Nc4ccccc4)n3)c(-c3ccc(F)cc3)nn2n1 | 2.79% | 2.68% | 0.03% | 2.66% | -2.67% | 33.6% | 70.7% | 5.48% | 32% | 5.54% |
| Clc1ccc(-c2nn3ncccc3c2-c2ccnc(Nc3ccccc3)n2)cc1 | 2.57% | 0.84% | 0.18% | 2.19% | -0.46% | 5.52% | 39.6% | 3.83% | 1.87% | 0.23% |
| O=S(=O)(CCNCc1ccc(-c2ccc3ncnc(Nc4ccc(OCc5cccc(F)c5)c(Cl)c4)c3c2)o1)c1ccccc1 | 5.89% | 4.61% | 5.43% | 2.59% | 3.64% | 4.43% | 6.02% | 4.93% | 6.77% | 4.49% |
| COc1cccc(-n2ncc3c(N/N=C/c4ccc(F)cc4)ncnc32)c1 | 6.85% | 3.31% | 5.3% | 4.45% | 2.25% | 4.03% | 4.98% | 3.78% | 4.75% | 3.98% |
| CC(=O)Nc1cccc(C#Cc2cncnc2Nc2ccc(OCc3cccc(F)c3)c(Cl)c2)c1 | 3.45% | 1.34% | 0.24% | 0.06% | -1.88% | -1.79% | 3.28% | 2.22% | 2% | 0.52% |
| COc1ccc(-c2nn3ncccc3c2-c2ccnc(Nc3ccc4c(c3)OCCO4)n2)cc1 | 1.43% | -0.54% | -0.16% | 1.42% | -0.78% | 0% | 3.14% | 1.16% | 3.57% | 1.93% |
| CC(=O)NCc1cccc(C#Cc2cncnc2Nc2ccc(OCc3cccc(F)c3)c(Cl)c2)c1 | 4.8% | 1.79% | 2.15% | 0.5% | 1.59% | -1.4% | -0.4% | 0.6% | 0.01% | -0.69% |
| NC(=O)c1sc(-n2cnc3ccc(C(F)(F)F)cc32)cc1OCc1ccccc1Br | 2.04% | 3.44% | 3.86% | 2.62% | 2.38% | 0.93% | 2.88% | 3.36% | 3.78% | 3.03% |
